Results from PubChem BioAssay (Tox21).
Records with an inconclusive call do not appear. Values without a mark were called inactive. Calls come from the whole dose curve; as a rule, active = well fitted inhibition curve with a large enough effect in the repeat runs; inconclusive = weak or mixed curves, or effect the other way; inactive = no such curve, though single readings can be large or run the other way.

target: Nuclear receptor subfamily 1 group I member 3 (Homo sapiens) (UniProt Q14994); test: qHTS assay to identify small molecule antagonists of the constitutive androstane receptor (CAR) signaling pathway (AID 1224838); conditions: HepG2-CYP2B6-hCAR luciferase, CITCO-stimulated, 24 h; series mostly up to 92.4 µM; activity, negative = inhibition: at the top concentration; note: nearly all actives have a fitted effect of over 40% in size
In short: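 Compounds were titrated across 15 concentrations onto HepG2 cells double-stably expressing hCAR and a CYP2B6-2.2kb reporter, together with 50 nM CITCO (final). After 24 h at 37 C, luciferase activity was measured by luminescence.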
% is set by controls: 0 for no effect and ±100 for the full control effect.

Chain of Nuclear receptor subfamily 1 group I member 3 (Homo sapiens) (Q14994 whole entry, looked up): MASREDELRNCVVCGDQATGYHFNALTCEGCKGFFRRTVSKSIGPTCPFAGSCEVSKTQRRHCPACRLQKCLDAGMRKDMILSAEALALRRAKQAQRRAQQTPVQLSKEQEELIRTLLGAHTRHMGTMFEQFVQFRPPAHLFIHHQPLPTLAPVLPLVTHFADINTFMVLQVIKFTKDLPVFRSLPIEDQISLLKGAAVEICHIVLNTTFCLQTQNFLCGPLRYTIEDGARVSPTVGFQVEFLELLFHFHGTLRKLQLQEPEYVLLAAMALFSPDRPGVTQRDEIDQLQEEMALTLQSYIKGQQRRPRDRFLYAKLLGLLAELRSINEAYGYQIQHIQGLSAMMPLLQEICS

SMILES | activity, negative = inhibition
O=C1c2ccccc2C(=O)C1c1ccc2cc(S(=O)(=O)O)cc(S(=O)(=O)O)c2n1 | 93.3%
CCCCCCCCCCCCN1CCOCC1 | 13%
CC(=O)c1ccc(Cl)c(Cl)c1Cl | 9.89%
CC(C(=O)O)c1ccc(/C=C2\CCCCC2=O)cc1 (configuration not stated) | 179% [at 42.5 µM]
COC=O | 0.829% [at 8.39 µM]
Cc1c(N=C=O)cccc1N=C=O | -18.9%
CC(=O)c1cccnc1 | 2.89%
O=[N+]([O-])c1ccc(Cl)cc1Cl | 31.1%
CCCCCCCCNC | -11.2%
C=C(C)C(=O)OCCCCCCCCCCOC(=O)C(=C)C | 12.9%
Cc1cc(C)c(C)c(O)c1 | 11.7%
CCC(=O)O[C@]1(C(=O)COC)[C@@H](C)C[C@H]2[C@@H]3CCC4=CC(=O)C=C[C@]4(C)C3(F)[C@@H](O)C[C@@]21C (some centres not stated) | 48.3% [at 42.5 µM]
CCN(CC)CC(=O)OCC(=O)[C@@]1(O)CC[C@H]2[C@@H]3CCC4=CC(=O)CC[C@]4(C)[C@H]3[C@@H](O)C[C@@]21C | -7.66% [at 42.5 µM]
C=CC(=O)OCCCCCCCCCC | -5.7%
O=C(Cl)c1ccc(F)c(Cl)c1 | 76.3%
O=C(NC1CCN(CCc2c[nH]c3ccccc23)CC1)c1ccccc1 | 69.6% [at 42.5 µM]
CCOc1ccccc1O | -12.9%
CCN(CCCCOC(=O)c1ccc(OC)c(OC)c1)C(C)Cc1ccc(OC)cc1 (configuration not stated) | -13.2% [at 42.5 µM]
CC1(C)CC(O)CC(C)(C)N1[O] | -2.47%
CC(=O)S[C@H](C(=O)N[C@H]1Cc2ccccc2[C@H]2CCC[C@@H](C(=O)O)N2C1=O)C(C)C | -15.3%
CCOC(OCC)OCC | 8.15%
Cc1c(Cl)cccc1Nc1ccccc1C(=O)O | 1.25% [at 42.5 µM]
